# FBW7 act: FBW7 E3 ligase activators, primary screen, biochemical, AlphaScreen, human. F-box/WD repeat-containing protein 7 (Homo sapiens), Q969H0. AlphaScreen FBW7–phospho-cyclin E peptide binding, activator screen. AID 1259310, 2017. normalized activity (activation), % at 26.1 µM. 0.13% of 650,000 active; in the data active means normalized activity above about 1.9%;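 further: purified mutant Fbw7 with reduced substrate affinity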
# Target sequence (Q969H0 whole entry, looked up): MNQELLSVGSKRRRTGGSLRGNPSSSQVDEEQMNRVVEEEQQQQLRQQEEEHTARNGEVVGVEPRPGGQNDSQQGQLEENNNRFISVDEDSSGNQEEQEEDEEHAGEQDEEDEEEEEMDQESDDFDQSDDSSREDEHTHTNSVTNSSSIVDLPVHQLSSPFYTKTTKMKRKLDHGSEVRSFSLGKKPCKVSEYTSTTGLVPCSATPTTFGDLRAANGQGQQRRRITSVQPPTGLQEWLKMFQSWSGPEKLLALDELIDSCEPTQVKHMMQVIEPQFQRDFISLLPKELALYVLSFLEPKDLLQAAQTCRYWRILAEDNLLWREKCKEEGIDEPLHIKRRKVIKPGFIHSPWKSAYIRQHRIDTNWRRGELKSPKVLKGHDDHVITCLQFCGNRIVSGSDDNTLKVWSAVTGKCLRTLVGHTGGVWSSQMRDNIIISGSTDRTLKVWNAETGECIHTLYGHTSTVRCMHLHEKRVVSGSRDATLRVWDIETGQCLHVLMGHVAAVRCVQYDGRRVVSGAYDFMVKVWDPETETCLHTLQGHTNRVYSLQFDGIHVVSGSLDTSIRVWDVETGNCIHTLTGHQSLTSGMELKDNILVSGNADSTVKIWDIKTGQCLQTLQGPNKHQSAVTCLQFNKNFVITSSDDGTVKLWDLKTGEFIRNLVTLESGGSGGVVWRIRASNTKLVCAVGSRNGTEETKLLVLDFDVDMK
# GPR151 ag: activators of human GPR151, primary screen, cell-based, PathHunter beta-arrestin, luminescence; G-protein coupled receptor 151 (Homo sapiens), Q8TDV0; PathHunter beta-arrestin GPR151 cells; activation, % at 11.2 µM; 1% of 650,000 active; in the data active means activation above about 4.9%;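 further: 0% = median of compound wells and 100% = cells with positive control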
# MITF primary: MITF inhibitors, primary screen, biochemical, AlphaScreen, human; Microphthalmia-associated transcription factor (Homo sapiens), O75030; AlphaScreen MITF homodimerization, bead proximity signal; inhibition, % at 2.6 µM; 0.91% of 650,000 active; AID 1259374, 2018; in the data active means inhibition above about 50%;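 further: 0% = vehicle wells with protein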
# TEAD-YAP block: TEAD-YAP interaction inhibition, primary screen, TEAD-YAP interaction inhibitor project, luminescence, HEK-TIYL cells; inhibition, % at 9.12 µM; AID 1259422, 2018; 1.4% of 640,000 active; TEAD-Gal4/YAP UAS-luciferase luminescence; in the data active means inhibition above about 32%;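 further: 0% = median of test compound wells and 100% = reference inhibitor wells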
# Active calls of the source: *; nt = not tested or not shown; ! = not confirmed by another sample. Compounds with a hit are over-represented: about 3.4% of the library has one in this group of screens.
SMILES,FBW7 act,GPR151 ag,MITF primary,TEAD-YAP block
CCS(=O)(=O)c1ccc2c(c1)N(Cc1ccc(F)cc1)C(=O)C(C)O2 (centres undefined),1,0,14,3
COc1ccccc1-c1ccc(N2CCN(C(=O)COc3ccccc3)CC2)nn1,7.6*,-1,-11,5
COc1ccc(-c2csc(CN3CCN(C(=O)c4ccc(F)c(F)c4)CC3)n2)cc1,0,0,2,50*
OCCC1CN(Cc2ccc3c(c2)OCCO3)CCN1C1CCCC1 (centres undefined),0,-1,3,0
c1ccc(Oc2ccc(Nc3nc(N4CCc5ccccc5C4)nc4nc[nH]c34)cc2)cc1,0,-1,7,7
COc1cccc2cc(C(=O)Nc3ccccc3)/c(=N/O)oc12,0,-1,14,34*
CCN(CC)S(=O)(=O)c1ccc(Cl)c(C(=O)Oc2cccc(NC(=O)c3ccccc3Cl)c2)c1,0,-1,-4,12
C=CCN1C(=O)CC(C(=O)OC)C12CCN(CCCc1ccccc1)CC2 (centres undefined),0,0,-1,4
CCN1/C(=C/C(C)=O)Sc2ccc(OC)cc21,0,-1,18,32*!
Cc1cnc(NC(=O)c2ccc(Cn3ccnc3)cc2)s1,0,-1,0,61*
CC(=O)Nc1nc(-c2ccc3c(c2)NC(=O)CO3)cs1,0,0,6,58*
COc1ccccc1-n1c(SCC(=O)Nc2ccc(C)cc2)nnc1-c1ccncc1,0,-1,-16,4
COc1ccc(N2Cc3ccccc3C2=O)cc1,0,-8,6,66*
O=C(Nc1ccccc1)c1cccc(S(=O)(=O)N2CCCc3ccccc32)c1,0,3,6,3
COC(=O)/C(C#N)=C\Nc1ncc(-c2ccccc2)s1,0,-1,-16,-32
CN1C(=O)C(O)(CC(=O)c2ccc(F)cc2)c2ccccc21 (centres undefined),0,4,-6,1
O=C(COc1ccc(-c2ccccc2)cc1)N1CCCCCC1,0,-1,20,-44
Cc1cccc(N2C(=O)/C(=C/C=C/c3ccco3)C(=O)NC2=S)c1,0,1,58*,-8
c1ccc(CNc2ccc3ncc(-c4ccco4)n3n2)nc1,-1,0,-11,53*
COC(=O)c1ccc2c(c1)C(=O)/C(=C/c1cc(OC)c(OC)c(OC)c1)O2,0,1,5,-8
Cc1onc(-c2ccccc2Cl)c1C(=O)Nc1ccc(N(C)C)cc1,0,1,5,-32
COc1ccc(-n2c(C)c(C(C)=O)c3cc(OC(=O)c4ccc(C)cc4)ccc32)cc1,1,0,-5,48*
O=C(/C=C/Nc1ccccc1I)c1ccccc1,0,-5,-1,91*
CC(=O)NNC(=O)c1ccc(Cl)cc1,1,0,-1,-4
c1cnc(Nc2nc(Nc3ccc4c(c3)OCO4)c3[nH]cnc3n2)cn1,20*,-1,15,31
SMILES,FBW7 act,GPR151 ag,MITF primary,TEAD-YAP block
c1ccc(Nc2nc(Nc3ccncc3)nc3nc[nH]c23)cc1,0,0,-5,25
CC(C)c1ccc(C2c3c(oc4ccccc4c3=O)C(=O)N2CCN2CCOCC2)cc1 (centres undefined),0,-1,-3,-9
COc1cccc(C2C=C(c3cccc(Br)c3)Nc3ncnn32)c1 (centres undefined),0,1,25,39*
O=C(C1=C(O)C(=O)N(c2nccs2)C1c1cccs1)c1cccs1 (centres undefined),0,-1,33,-4
Cc1ccc(-n2c(-c3ccc(Cl)cc3)c[n+]3c2CCC3)cc1,0,2,-6,64*
COc1cc([N+](=O)[O-])ccc1N/C=C/C(=O)c1ccc(C)o1,0,2,1,35*
COC(=O)C1(C(F)(F)F)N=C2C(C)=CC=CN2C(c2ccc(Cl)cc2)=N1 (centres undefined),0,-2,9,-4
CCCCNC(C)C1COc2ccccc2O1 (centres undefined),0,0,9,3
COc1ccccc1N1C(=O)c2ccc([N+](=O)[O-])cc2C1=O,0,0,-1,-9
COc1ccccc1N1CCN(Cc2cc(COC(C)C)c3cccnc3c2O)CC1,-1,1,82*,35*
OCCC1CN(Cc2cccn2-c2ccccn2)CCN1Cc1ccc(F)c(F)c1 (centres undefined),0,-2,10,16
C=CC(=O)Oc1ccc(N2Cc3ccccc3C2=O)cc1,0,-4,0,14
O=[N+]([O-])c1cccc(C2CC(c3ccccc3)=NN2S(=O)(=O)c2ccccc2)c1 (centres undefined),0,4,0,-6
COc1ccc(C2C(C(C)=O)=C(O)C(=O)N2c2nc3ccccc3s2)c(OC)c1 (centres undefined),0,0,1,47*
Cc1ccc(C)c(C(Nc2ccccn2)c2ccc3cccnc3c2O)c1 (centres undefined),-1,-1,13,76*
COc1ccccc1N1CCN(c2nc(NCCO)c3cnn(C)c3n2)CC1,0,0,5,36*
CNC(=O)c1ccc2c(c1)N=C(C)c1c(C)ccc(C)c1S2,1,1,20,48*
O=C(NNC(=O)c1cccnc1SCc1cccc([N+](=O)[O-])c1)c1ccccn1,-1,-1,24,39*
O=C(O)c1cccc(NC(=O)c2cc3ccccc3o2)c1,0,3,1,39*
COc1cccc(NC(=O)C2C3C=CC4(O3)C2C(=O)N(C2CCCCCC2)C4C(=O)NC2CCCCC2C)c1 (centres undefined),0,-1,27,-3
Cc1nc(SCc2ccc(Br)cc2)n[nH]1,0,0,15,33*
COc1cc2nc(C)[nH]c2cc1OC,0,-1,2,-1
CN(C)c1ccc(CNCc2ccccc2)cc1,0,0,8,2
N#CC1=C(N)Oc2c(ccc3cccnc23)C1c1ccccc1F (centres undefined),-1,-1,2,58*
COc1ccc(CCNc2cc(-c3ccc(OC)nc3)nc(N)n2)cc1,0,-1,0,51*
Cc1nn(C)c(C)c1-c1nc(NCCN(C(C)C)C(C)C)c2ncn(C3CCCCC3)c2n1,0,0,-8,2
C=CCN(c1ccc(C(=O)NCCSCc2cccc(C)c2)cc1)S(C)(=O)=O,0,-1,-2,7
